# Experimental data taken from PubChem BioAssay (Tox21).
# Results filed as inconclusive are left out. Where a call stands in place of a potency, no number is given. Activity calls are given as the source filed them. The call rests on the fitted dose curve.
# Experiment: qHTS assay to identify small molecule agonists of the progesterone receptor (PR) signaling pathway - cell viability counter screen (AID 1346799); further: nearly all actives have a fitted effect of over 45% in size
# Details: PR-UAS-bla HEK293T viability, CellTiter-Glo luminescence, 16 h; series mostly up to 92.4 µM
# From the text: National Center for Advancing Translational Sciences [NCATS]
# NIH Chemical Genomics Center [NCGC]
# U.S. Environmental Protection Agency [EPA]
# National Institutes of Environmental Health Sciences [NIEHS]
# National Toxicology Program [NTP]
# U.S. Food and Drug Administration [FDA]
# Progesterone receptor (PR), a nuclear hormone receptor, plays an important role in development, metabolic homeostasis and reproduction. It is activated by the steroid hormone progesterone. Endocrine disrupting chemicals (EDCs) and their interactions with steroid hormone receptors like PR causes disruption of normal endocrine function. To identify the compounds that stimulate PR signaling, a PR-UAS-bla GripTite cell line i.e. PR-UAS-bla HEK293T (Invitrogen, Carlsbad, CA, USA) containing a beta-lactamase reporter gene under the control of an UAS response element was used to screen Tox21 10K compound library. The cytotoxicity of the Tox21 compound library against the PR-bla cell line was tested in parallel by measuring the cell viability using CellTiter-Glo assay in the same wells.
# Tox21 Assay Protocol Summary:
# PR-UAS-bla HEK293T cells were dispensed at 3,000 cells/5 uL of assay medium containing 2% charcoal stripped FBS per well into black wall/clear-bottom 1536-well plates using a Multidrop Combi (ThermoFisher Scientific, Waltham, MA) dispenser. After the assay plates were incubated at a 37C and 5% CO2 for 6 hr, 23 nL of compounds dissolved in DMSO, positive controls or DMSO only was transferred to the assay plate by a Pintool station (Kalypsys, San Diego, CA). The plates were incubated at 37C and 5% CO2 for 16 hr. Then 1 uL of LiveBLAzer B/G FRET substrate was added using a Flying Reagent Dispenser (FRD, Aurora Discovery, San Diego, CA), the plates were incubated at room temperature for 2 hours, and fluorescence intensity was measured by an Envision plate reader (PerkinElmer, Shelton, CT). For cell viability readout that measures cytotoxicity, 4 uL/well of CellTiter-Glo reagent was added into the assay plates using a FRD. After 30 min incubation at room temperature, the luminescence intensity in the plates was measured using a ViewLux (PerkinElmer) plate reader.
# Potency means the concentration at half of the fitted maximal effect.
row,Structure (SMILES),Potency
1,O=S(=O)(O)c1ccc(N=Nc2c(O)ccc3ccccc23)cc1,7.7 µM (active)
2,C=C(CC)C(=O)c1ccc(OCC(=O)O)c(Cl)c1Cl,inactive
3,CC(C)CCCCCOC(=O)CCS,inactive
4,CCCCCC(C)OC(=O)COc1ccc(Cl)c2cccnc12 (stereo not given),inactive
5,CCn1c2ccccc2c2cc([N+](=O)[O-])ccc21,inactive
6,C#Cc1ccc(-c2ccccc2F)cc1,inactive
7,O=S(=O)(O)c1ccc(Nc2nc(Nc3ccc(/C=C/c4ccc(Nc5nc(Nc6ccc(S(=O)(=O)O)cc6)nc(N(CCO)CCO)n5)cc4S(=O)(=O)O)c(S(=O)(=O)O)c3)nc(N(CCO)CCO)n2)cc1,inactive
8,S=c1nccc[nH]1,inactive
9,CCCC(=O)OCCc1ccccc1,inactive
10,COc1ccc2c(c1)c(CC(=O)OC/C=C(\C)CC/C=C(\C)CCC=C(C)C)c(C)n2C(=O)c1ccc(Cl)cc1,inactive
11,O=C(O)c1cc(-c2ccc(F)cc2F)ccc1O,inactive
12,OC1CCC(C2CCCCC2)CC1 (stereo not given),inactive
13,CCOC(=O)Cn1cccc1-c1nc(-c2ccc(OC)cc2)c(-c2ccc(OC)cc2)s1,inactive
14,CC(CCc1ccccc1)NCC(O)c1ccc(O)c(C(N)=O)c1 (stereo not given),inactive
15,Nc1ccc(C(=O)O)c(O)c1,inactive
16,O=C1CCCCCCCCCCCCCCCO1,inactive
17,CCCC(=O)OCOC(=O)C1=C(C)NC(C)=C(C(=O)OC)C1c1cccc(Cl)c1Cl (stereo not given),inactive
18,CCCCCCCC,inactive
19,O=C(/C=C/c1ccc(O)c(O)c1)O[C@@H](C(=O)O)[C@@H](OC(=O)/C=C/c1ccc(O)c(O)c1)C(=O)O,inactive
20,OC[C@H]1O[C@H](O[C@H]2O[C@H](CO)[C@@H](O)[C@H](O)[C@H]2O)[C@H](O)[C@@H](O)[C@@H]1O,inactive

row,Structure (SMILES),Potency
1,CC(=O)[C@H]1CC[C@H]2[C@@H]3CCC4=CC(=O)CC[C@]4(C)[C@H]3CC[C@]12C,60.8 µM (active)
2,c1cnccn1,inactive
3,CCCCCCCCCCOC(=O)c1ccccc1C(=O)OCCCCCCCC,inactive
4,COc1cccc(OC)c1C(=O)O,inactive
5,O=C(O)c1cc(=O)c2ccccc2o1,inactive
6,CC(N=C(NC#N)Nc1ccncc1)C(C)(C)C (stereo not given),inactive
7,O=C(O)CCN(C1(C(=O)NO)CCCC1)S(=O)(=O)c1ccc(Oc2ccc(F)cc2)cc1,inactive
8,Nc1cc(Cl)c(O)c(Cl)c1,inactive
9,Cc1c(C)c2c(c(C)c1OC(=O)c1cccnc1)CC[C@@](C)(CCC[C@H](C)CCC[C@H](C)CCCC(C)C)O2,inactive
10,Cl[Si](Cl)(c1ccccc1)c1ccccc1,inactive
11,C=C(C)c1cccc(C(=C)C)c1,inactive
12,Cc1cc(-n2nc3ccc(Cl)cc3n2)c(O)c(C(C)(C)C)c1,inactive
13,CC1(C)CCC[C@]2(C)[C@H]3CCO[C@]3(C)CC[C@@H]12,inactive
14,COc1c(C)c2c(c(O)c1C/C=C(\C)CCC(=O)OCCN1CCOCC1)C(=O)OC2,0.237 µM (active)
15,Cc1ccc(C)cc1,inactive
16,CCOC(=O)NNc1ccc(N(CC)CC(C)O)nn1 (stereo not given),inactive
17,C=Cc1cccc(C)c1,inactive
18,Nc1nc(-c2ccccc2)cs1,inactive
19,Sc1nc2ccccc2s1,inactive
20,O=C1C(c2[nH]c3ccc(S(=O)(=O)O)cc3c2O)=Nc2ccc(S(=O)(=O)O)cc21,inactive
